# CHOP inhibitor: inhibitors of CHOP induction in ER stress response. CHO-K1 CHOP-promoter luciferase, tunicamycin-induced, 15-18 h. inhibition, % at 10 µM. actives 3.8% (n = 220,000);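 active = compounds that reduced the stress-induced luciferase reporter signal by more than about 70% of percent inhibition, limit read from the data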;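 note: 0% = tunicamycin plus vehicle and 100% = wells without tunicamycin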
# Arbovirus anti: antivirals against arbovirus infection. arbovirus infection cell-based antiviral screen. inhibition, % at 10 µM. actives 0.37% (n = 200,000); in the data active = inhibition above about 30%
# WT yeast gro inh: growth inhibition of WT yeast, mitochondrial fusion screen; mitochondrial fusion phenotypic screen, WT strain; inhibition, % at 10 µM; actives 2.1% (n = 190,000); AID 1362; in the data active = inhibition above about 58%; tested in S. cerevisiae
# L major viab: reduces viability of Leishmania major promastigotes; AID 1063; actives 9% (n = 200,000); inhibition, % at 10 µM; resazurin fluorescence viability; in the data active = inhibition above about 50%;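 note: promastigotes grown with compound for 44 hours at 28 °C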
# An asterisk follows results filed as active; / = no result given. In the library only some 12% were active in any assay of this set; here they are far more common.
SMILES,CHOP inhibitor,Arbovirus anti,WT yeast gro inh,L major viab
CC(CCCCC(=O)Nc1ccc(C(F)(F)F)cc1)NCCc1cnc[nH]1 (centres undefined),9,6,-4,/
CC(C)CC(NC(=O)C1CCC(C)CC1)C(=O)Nc1ccc2c(c1)OCCO2 (centres undefined),46,-12,3,6
Cc1cccc(CSc2nnc(-c3cccs3)n2Cc2ccco2)c1,12,10,11,90*
CC(Sc1nnc(Nc2ccccc2)s1)C(=O)NC1CCCc2ccccc21 (centres undefined),32,-6,24,15
Cc1ccc(S(=O)(=O)N2CCN(C3CCN(Cc4ccccc4)CC3)CC2)cc1,-24,-10,6,98*
COc1ccc(-c2ccc(/C=N/NC(=O)c3cccnc3)o2)c([N+](=O)[O-])c1,12,-5,0,75*
Cc1ccc2c(Cl)cc(Cl)c(OCC(=O)Nc3ccc(C)c(S(=O)(=O)N(C)C)c3)c2n1,2,-11,6,68*
CCOCCCNC(=O)c1c(N)n(-c2ccc3c(c2)OCO3)c2nc3ccccc3nc12,73*,/,/,/
Cc1onc(-c2ccccc2)c1C(=O)NC(=S)NNC(=O)c1ccc(O)cc1O,57,-28,28,92*
Cc1ccc(C)c(NC(=S)NCc2ccc3[nH]c4c(c3c2)CCCC4)c1,36,-34,80*,41
O=C(NC(=S)N1CCOCC1)C12CC3CCC(CC(C3)C1)C2,13,-1,-6,-9
COc1ccccc1CNC(=O)COC(=O)Cc1ccc(Cl)cc1,4,2,-15,-4
CCc1ccc(NC(=O)COc2ccc(/C=C(/C#N)c3nc4ccccc4[nH]3)cc2OC)cc1,87*,9,10,2
CCc1nnc(NC(=O)CSc2ccc(-c3nc4ccccc4[nH]3)cn2)s1,-12,0,-6,4
CCCN1CCC(NC(=S)Nc2cccc(Cl)c2Cl)CC1,6,-4,-13,82*
CC(C)c1nc(N2CCN(C(=O)c3ccco3)CC2)c2c3c(sc2n1)CCCC3,74*,-24,81*,38
CCOC(=O)c1ccc(Nc2c(OCC)c(=O)c2=O)cc1,58,/,/,/
CCCN1Cc2cccc(C(=O)NC(CC(=O)OCC)c3ccc(C)cc3)c2C1=O (centres undefined),6,-4,66*,10
COc1ccc2ccccc2c1/C=N/N1C(=O)CSC1=S,31,32*,-1,-12
Cc1cc(C)nc(NS(=O)(=O)c2ccc(NC(=O)c3cccs3)cc2)n1,10,10,23,-3
Cc1ccc(Nc2nnc(-c3ccccc3N)o2)cc1C,-33,/,/,/
COc1cccc(C2C3=C(CCCC3=O)NC3=C2C(=O)c2ccccc23)c1 (centres undefined),1,-6,17,13
C=CCc1cc(Cl)ccc1OCCN1CC(C)OC(C)C1 (centres undefined),-20,0,35,83*
Cc1cc(C[n+]2cc(Br)ccc2N)c2ncccc2c1,-25,/,/,/
CCN1CCN(c2cc(C)c3cc(NC(=O)c4cccnc4Cl)ccc3n2)CC1,1,-12,3,99*
SMILES,CHOP inhibitor,Arbovirus anti,WT yeast gro inh,L major viab
Cn1c(SCC(=O)N2CCCc3ccccc32)nnc1-c1ccccc1,18,5,1,-6
CCOC(=O)c1c(C)[nH]c(C)c1C(=O)COC(=O)c1ccc(Cl)c(S(N)(=O)=O)c1,13,-3,14,0
Cc1cc(C)c(S(=O)(=O)Nc2ccccc2-c2ccccc2)c(C)c1,69,-3,-9,32
COc1ccccc1CN(C)CC(=O)NC1CCCc2ccccc21 (centres undefined),10,-8,5,14
CCC(C)NC(=S)NNC(=O)c1ccc(C(C)(C)C)cc1 (centres undefined),23,-16,10,-2
Cc1c(CN2CCc3c([nH]c4ccccc34)C2CC(C)C)cnn1C (centres undefined),-2,2,-5,11
COc1ccc(-c2cc(-c3ccccc3)n[nH]2)c(O)c1,-39,16,24,48
O=C(C1CC2C=CC1C2)N1CCN(c2ccccc2)CC1 (centres undefined),17,-5,21,11
Cc1cccc(NC(=O)c2nc[nH]c2C(=O)N[C@@H](C)C(=O)OC(C)(C)C)c1,86*,/,/,/
c1cncc(C2OCC3(CO2)COC(c2cccnc2)OC3)c1 (centres undefined),6,-3,-9,-7
O=C(NCCc1c[nH]c2ccccc12)C(=O)NCC(c1ccco1)N1CCN(c2ccccc2F)CC1 (centres undefined),24,-4,30,76*
S=c1[nH]nc(COc2ccccc2)n1C1CCCCC1,29,2,41,3

# High-throughput results (PubChem BioAssay)
